# Assay results published in PubChem BioAssay AID2284358 (EPA ToxCast).
# Records with an inconclusive call do not appear. Calls of active or inactive are those of the source. How the source made its calls: active means hit-call score of the fitted dose curve at least 0.9, where 1 is the maximum; inconclusive means response in the unintended direction; inactive means score below 0.9.
# Target: zebrafish Retinoid X Receptor beta (RXRb), rxrba (gene 30530) (UniProt Q7SYN5)
# Assay: ATG_zfRXRb_EcoTox2: Attagene TRANS-FACTORIAL EcoTox-2 HepG2 Assay for zebrafish Retinoid X Receptor beta (RXRb)
# Experimental: ATG_EcoTox2 is a cell-based, multiplexed assay created by modifying the existing Attagene TRANS-FACTORIAL system to include a panel of nuclear receptors from some or all the following species: human (Homo sapiens), african clawed frog (Xenopus laevis), rainbow trout (Oncorhynchus mykiss), japanese medaka (Oryzias latipes), and zebrafish (Danio rerio). The ECOTOX2-FACTORIAL format uses HepG2, a human liver cell line, with measurements taken at 24 hours after chemical dosing in a 24-well plate. ATG_zfRXRb_EcoTox2 is one of 29 assay components calculated in the ATG_EcoTox2 assay. It is designed to make measurements of mRNA induction, a form of inducible reporter, as detected with fluorescence intensity signals by Reverse transcription polymerase chain reaction (RT-PCR) and Capillary electrophoresis technology.The assay endpoint ATG_zfRXRb_EcoTox2 was analyzed in the positive analysis fitting direction relative to DMSO as the negative control and baseline of activity. Using a type of inducible reporter, measures of mRNA for gain-of-signal activity can be used to understand the reporter gene at the transcription factor-level as they relate to the gene RXRb. Furthermore, this assay endpoint can be referred to as a primary readout, because this assay has produced multiple assay endpoints where this one serves a reporter gene function. To generalize the intended target to other relatable targets, this assay endpoint is annotated to the nuclear receptor intended target family, where the subfamily is non-steroidal.
# Human liver HepG2 cells are transiently transfected with multiple reporter transcription units (MRTUs) in 6-well plates using FuGene 6 reagent (Roche; 3 ml FuGene/1 mg DNA). The MRTU constructs are regulated by a cis-regulating element (promoter). Each RTU expresses a GAL4-UAS that regulates the transcription of a nearby target reporter gene sequence. A major difference between the CIS and TRANS system is that in CIS activities of endogenous TFs are measured, whereas the TRANS assay evaluates changes in activities of exogenous, chimeric NR-Gal4 proteins. […] At the end of 24 hour incubation, total RNA was isolated using TriZol reagent (Invitrogen). The isolated RNA is then reverse-transcribed using oligo(dT) primer and Mo-MLV reverse transcriptase (Invitrogen) with DNAse I (Ambion) treatment for 30 min. The one-tenth of the produced cDNA was amplified by PCR using Taq DNA polymerase (Invitrogen) and two reporter sequence-specific primers. The PCR products were fluorescently labeled by primer extension with 6-arboxyfluorescein (6-FAM) 5'-labeled reporter sequence-specific primer (2 min at 95 C, 20 s at 68 C and 10 min at 72 C) and these products were digested with 5U of HpaI (New England Biolabs) for 2h at 37 C. The fragments were purified using Qiaquick PCR columns (Qiagen), analyzed on an ABI 3130xL genetic analyzer (Applied Biosystems) with peak positions identified by using a set of X-rhodamine (ROX)-labeled MapMarker1000 molecular weight standards (BioVentures). The raw capillary electrophoresis data was processed using Attagraph software (Attagene).
# Chain of zebrafish Retinoid X Receptor beta (RXRb), rxrba (gene 30530) (Q7SYN5 whole entry, looked up): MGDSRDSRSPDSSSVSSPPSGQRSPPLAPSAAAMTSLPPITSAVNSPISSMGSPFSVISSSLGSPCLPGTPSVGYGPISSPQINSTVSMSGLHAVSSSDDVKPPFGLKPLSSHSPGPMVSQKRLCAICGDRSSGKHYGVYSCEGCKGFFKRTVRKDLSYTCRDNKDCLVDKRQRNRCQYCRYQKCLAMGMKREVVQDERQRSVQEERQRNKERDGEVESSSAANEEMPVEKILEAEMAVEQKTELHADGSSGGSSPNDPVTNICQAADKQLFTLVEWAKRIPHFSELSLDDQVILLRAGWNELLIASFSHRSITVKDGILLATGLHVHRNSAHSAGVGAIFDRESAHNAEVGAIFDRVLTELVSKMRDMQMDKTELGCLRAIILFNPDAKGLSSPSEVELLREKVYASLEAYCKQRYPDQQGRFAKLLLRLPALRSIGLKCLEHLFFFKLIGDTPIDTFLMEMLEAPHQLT
SMILES,AC50,outcome
C=C(c1ccc(C(=O)O)cc1)c1cc2c(cc1C)C(C)(C)CCC2(C)C,597 nM (active),–
CC(C)(Oc1ccc(Cl)cc1)C(=O)O,–,inactive
Cc1c(C)c2c(c(C)c1O)CCC(C)(COc1ccc(CC3SC(=O)NC3=O)cc1)O2 (stereo not given),–,inactive
C[C@]12C=CC(=O)C=C1CC[C@@H]1[C@@H]2C(=O)C[C@@]2(C)[C@H]1CC[C@]2(O)C(=O)CO,–,inactive
CC(C)(Oc1ccc(CCNC(=O)c2ccc(Cl)cc2)cc1)C(=O)O,–,inactive
CC(c1cc2ccccc2s1)N(O)C(N)=O (stereo not given),–,inactive
C[C@@H]1C[C@H]2[C@@H]3CCC4=CC(=O)C=C[C@]4(C)[C@@]3(F)[C@@H](O)C[C@]2(C)[C@@]1(O)C(=O)COP(=O)(O)O,–,inactive
Cc1cccc(Nc2cc(Cl)nc(SCC(=O)O)n2)c1C,–,inactive
Cc1ccc(C)c(OCCCC(C)(C)C(=O)O)c1,–,inactive
CC(C)(Oc1ccc(C2CC2(Cl)Cl)cc1)C(=O)O (stereo not given),–,inactive
